Bioassay records (PubChem)
Pf growth 48h: inhibits P. falciparum growth in the first generation, 48 h; P. falciparum luciferase growth in erythrocytes, 48 h; Potency, µM (doses to about 28.7 µM), inactives show at the top dose activity change, negative = inhibition, hits mostly inhibitors; AID 504832; actives 5.9% (n = 310,000); also: potency is read from the fitted curve at half-maximal effect; % is scaled to controls: 0 for no effect and ±100 for the full control effect
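Firefly luciferase activity from engineered P. falciparum reports growth; inhibitors lower the luminescent signal. Cultures contained 2% hematocrit erythrocytes at 0.1% final parasitemia.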
CHX counter: affects cycloheximide protein synthesis inhibition readout, counter-screen; cell reporter, cycloheximide protein synthesis inhibition counterscreen; max response, %; actives 12% (n = 300,000); in the data active = max response mostly above about 13%, no sharp cut-off; inactive = mostly below about 14%; also: read at 38.3 µM for the half of the compounds with a filed dose; 0% is about no effect
Pf growth 96h: P. falciparum growth inhibition at 96 hours. P. falciparum luciferase reporter growth, 96 h. actives 6.9% (n = 320,000). AID 504834. Potency, µM (highest dose often 28.7 µM), for the others: at the highest dose activity change, negative = inhibition, most hits filed as inhibitors; also: potency is read from the fitted curve at half-maximal effect; % is scaled to controls: 0 for no effect and ±100 for the full control effect
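Two parasite generations (96 h, 37 C, 5% CO2) of compound exposure in infected erythrocytes (0.05% parasitemia, 2% hematocrit). Luciferase-reporter P. falciparum; decreased luminescence indicates inhibited growth, aimed at apicoplast-acting delayed death.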
NS1 inh: inhibitors of influenza NS1 protein function; Potency, µM (doses to about 46.1 µM), for the others: at the top dose activity, positive = more growth; actives 0.4% (n = 270,000); AID 2326; calls by dose curve; also: potency is read from the fitted curve at half-maximal effect; actives are rising curves; nearly all actives have a fitted effect of over 50% in size
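A cell-based growth assay was used: compounds that relieve NS1-induced slow growth of budding yeast raise OD600. Assay medium was yeast nitrogen base with ammonium sulphate and -URA supplement, pH 6.0, with 2% galactose.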
SARS PLP yeast: SARS-CoV PLP inhibition in yeast; AID 485353; S. cerevisiae expressing SARS-CoV PLpro, growth rescue; actives 0.19% (n = 330,000); Potency, µM (series often up to 32.9 µM), inactives show top-dose activity, positive = growth rescue, most hits filed as activators; calls by dose curve; also: potency is read from the fitted curve at half-maximal effect; 0% is about no effect; nearly all actives have a fitted effect of over 55% in size
Shiga toxin inh: inhibitors of Shiga toxin in Vero cells; Vero cells, Shiga toxin protein synthesis inhibition reporter; actives 9.2% (n = 290,000); AID 2315; inhibition, % at 38.7 µM; in the data active = inhibition mostly above about 28%, no sharp cut-off; inactive = mostly below about 43%; also: 0% is about no effect
* = called active by the depositor; [ ] = dose if it differs, or a comment. Only some compounds are listed: those with a hit (about 21% of all), similar ones and a draw of the others. Unless noted, calls follow the shape of the dose curve; as a rule, active = well fitted inhibition curve with a large enough effect; inconclusive = small, poorly fitted or top-dose-only effect, or another doubt; inactive = no such curve, though single readings can be large or run the other way.

Results for Cc1cc(C(=O)NC(C)CCC(C)C)c2ccccc2n1 (stereo unspecified) ?
Pf growth 48h: 9.9%; CHX counter: 4.0; Pf growth 96h: 54.7%; SARS PLP yeast: -1.6%; Shiga toxin inh: -3.6

What do the screens show for `O=C(Nc1ccccc1C(=O)Nc1ccccn1)c1ccccc1F`?
Pf growth 48h: 0.1%; CHX counter: -2.6; Pf growth 96h: -10.1%; NS1 inh: 3.6%; SARS PLP yeast: 1.0%; Shiga toxin inh: -5.0

Results for CCSc1nnc(NC(=O)c2cc(C)oc2C)s1 ?
Pf growth 48h: 133.4%; CHX counter: 38.4*; Pf growth 96h: 31.1%; NS1 inh: -10.8%; SARS PLP yeast: -6.6%; Shiga toxin inh: 59.4*

Results for CC(=O)/C(=C/N(C)C)C(=O)Nc1ccc(Cl)cc1Cl ?
Pf growth 48h: 2.1%; CHX counter: 20.8; Pf growth 96h: -7.7%; NS1 inh: -51.3%; SARS PLP yeast: -4.6%; Shiga toxin inh: 15.9

How did O=C(CNCc1ccccc1Cl)Nc1ccc2c(c1)OCCO2 do in these assays?
Pf growth 48h: 127.7%; CHX counter: 44.7*; Pf growth 96h: 147.6%; NS1 inh: 0.3%; SARS PLP yeast: 0.6%; Shiga toxin inh: 87.3*

What do the screens show for `CCN(C(=O)CSc1ccccn1)C1CCCCC1`?
SARS PLP yeast: -3.4%

How did CCOc1cccc(CN(C)CC2CCCN(CCc3ccc(Cl)cc3)C2)c1O (stereo unspecified) do in these assays?
Pf growth 48h: 3.7µM*; CHX counter: 1.6; Pf growth 96h: 1.47µM*; NS1 inh: 0.0%; SARS PLP yeast: -0.2%; Shiga toxin inh: -8.4

Results for COc1ccccc1NC(=O)COC(=O)C1CCN(/C=C/C(=O)C(F)(F)F)CC1 ?
Pf growth 48h: 2.0%; CHX counter: 1.3; Pf growth 96h: 14.3%; NS1 inh: -2.4%; SARS PLP yeast: 8.6%; Shiga toxin inh: -3.8

How did CCOc1ccc(CNC(=O)CCCn2nc(C)c3c(C)n(-c4ccc(C)cc4)nc3c2=O)cc1 do in these assays?
Pf growth 48h: -21.8%; CHX counter: -1.1; Pf growth 96h: 0.3%; NS1 inh: 12.2%; SARS PLP yeast: 12.7%; Shiga toxin inh: -12.1

What do the screens show for `Cc1c(C)n(Cc2ccccc2)c2ccc(C(=O)OCCCN(C)C)cc12`?
Pf growth 48h: inconclusive; CHX counter: 0.3; Pf growth 96h: 4.15µM*; NS1 inh: 3.7%; SARS PLP yeast: -0.1%; Shiga toxin inh: -7.9

What do the screens show for `CC(C)(C)C(=O)NC(=S)Nc1cccc(C(=O)O)c1`?
Pf growth 48h: 213.3%; CHX counter: 45.3*; Pf growth 96h: 32.7%[5.75 µM]; NS1 inh: -0.2%; SARS PLP yeast: 0.4%; Shiga toxin inh: 83.9*

Results for Cc1cccc(NC(=S)N(C)Cc2cn(C)c3ccccc23)c1 ?
Pf growth 48h: -21.3%; CHX counter: -3.4; Pf growth 96h: 29.7%; NS1 inh: -4.5%; SARS PLP yeast: -35.3%; Shiga toxin inh: -2.1

Results for O=C(/C=C\c1cccs1)N1CCN(Cc2ccc3c(c2)OCO3)CC1 ?
Pf growth 48h: -19.0%; CHX counter: 7.1; Pf growth 96h: 56.3%; SARS PLP yeast: -1.8%; Shiga toxin inh: 5.0

Results for CCOc1ccc(S(=O)(=O)N(C)CC(=O)NC2CC2)cc1 ?
Pf growth 48h: inconclusive; CHX counter: 0.9; Pf growth 96h: 15.0%; NS1 inh: 4.6%; SARS PLP yeast: -7.1%; Shiga toxin inh: 16.7

How did Cn1c(=O)[nH]c(=O)c2c1nc(N1CCCC1)n2CCCSc1nnnn1-c1ccccc1 do in these assays?
Pf growth 48h: inconclusive; CHX counter: -3.8; Pf growth 96h: 6.57µM*; NS1 inh: 4.2%; SARS PLP yeast: -6.5%; Shiga toxin inh: -11.4

How did COc1ccc(C(=O)Nc2ccnn2C2CCN(C(=O)C3CCOC3)CC2)cc1 (stereo unspecified) do in these assays?
Pf growth 48h: 34.2%; CHX counter: 25.4*; Pf growth 96h: -2.1%; NS1 inh: -13.4%; SARS PLP yeast: -1.7%; Shiga toxin inh: 52.7*

Results for CC(=O)N1CCc2cc(S(=O)(=O)C(C)CC(=O)Nc3ccc(OC(F)(F)F)cc3)ccc21 (stereo unspecified) ?
Pf growth 48h: 0.3%; CHX counter: 29.0*; Pf growth 96h: -15.3%; NS1 inh: 16.4%; SARS PLP yeast: 6.3%; Shiga toxin inh: 16.0
